PubChem BioAssay AID1851 (National Center for Advancing Translational Sciences (NCATS), 2009)
The whole screen tested about 16,000 compounds, of which about 2,600 (16%) were called active. Roughly 20% stayed inconclusive and do not appear here. A selection follows. Unmarked numbers belong to inactive results. The call rests on the fitted dose curve; in most records, active means well fitted curve in the direction sought with a large enough effect; inconclusive means small, poorly fitted or top-dose-only effect, or effect the other way; inactive means no such curve, though single readings can be large or run the other way.

The compounds below were run against Cytochrome P450 2D6 (Homo sapiens) (UniProt P10635) (assay: Cytochrome panel assay with activity outcomes). Conditions: recombinant CYP, pro-luciferin dealkylation, luminescence, p450-cyp2d6; series mostly up to 57.1 µM; activity, negative = inhibition: at the top concentration.
On the % scale 0 is the no-effect control and ±100 the full control effect.

Sequence of Cytochrome P450 2D6 (Homo sapiens) (P10635 whole entry, looked up): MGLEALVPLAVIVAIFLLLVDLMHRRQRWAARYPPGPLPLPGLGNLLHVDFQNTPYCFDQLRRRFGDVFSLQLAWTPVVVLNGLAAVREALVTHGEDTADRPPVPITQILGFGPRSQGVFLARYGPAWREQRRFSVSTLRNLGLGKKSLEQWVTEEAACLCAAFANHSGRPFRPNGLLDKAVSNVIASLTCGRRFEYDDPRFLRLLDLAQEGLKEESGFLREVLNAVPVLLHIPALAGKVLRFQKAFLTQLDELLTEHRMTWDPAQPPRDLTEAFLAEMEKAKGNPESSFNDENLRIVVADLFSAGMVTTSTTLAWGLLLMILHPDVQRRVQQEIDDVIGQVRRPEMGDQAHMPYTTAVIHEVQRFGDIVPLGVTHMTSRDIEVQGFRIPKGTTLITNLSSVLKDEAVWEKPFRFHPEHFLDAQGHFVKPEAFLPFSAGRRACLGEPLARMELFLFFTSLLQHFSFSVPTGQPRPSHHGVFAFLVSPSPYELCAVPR

Row | SMILES | activity, negative = inhibition | AC50
1 | CN(C)S(=O)(=O)c1ccc(NC(=O)c2cc(F)c(F)cc2Cl)cc1 | -9.35% | 
2 | OC(CN1CCCCC1)CN1CCCCC1 | 2.59% | 
3 | CCOC(=O)CCCNC(=O)c1cncc(Br)c1 | 0.0414% | 
4 | S[C@@H]1CCCN(Cc2ccccc2)C1 |  | 0.794 µM (active)
5 | CNC(=O)c1c(I)c(C(=O)NCC(=O)Nc2c(I)c(C(=O)O)c(I)c(C(=O)NCCO)c2I)c(I)c(N(C)C(C)=O)c1I | -4.4% [at 25.6 µM] | 
6 | CC(=O)O[C@]1(C)N=NC2(CCCCC2)O1 | -4.7% [at 11.4 µM] | 
7 | Cc1ccc(-c2ccc(CCC(=O)O)n2CC2CCCO2)cc1 (stereo unspecified) | -24.3% | 
8 | CCCCC1(C)NC(=O)c2c(C)sc(C(=O)OCC)c2N1 (stereo unspecified) | 5.24% | 
9 | CCN(C(=S)Nc1ccccc1F)C1CCCCC1 | -3.58% | 
10 | CCC(Sc1ncccc1C(=O)O)C(=O)N1CCOCC1 (stereo unspecified) | 8.57% | 
11 | CC1(C)CC(=O)C(C(C#Cc2ccccc2)C2=C(O)CC(C)(C)CC2=O)=C(O)C1 | -10.5% | 
12 | CCc1ccc(OCC(=O)NC(=S)Nc2ccc(C)cc2C)c(Br)c1 | 3.53% | 
13 | CCOC(=O)CNS(=O)(=O)c1cc(-c2nn(C)c(=O)c3ccccc23)ccc1C | -17% | 
14 | C[C@@H](CSC(=N)N)C(N)=O | 4.14% [at 11.4 µM] | 
15 | Cn1c(=O)c(-c2ccc(F)c(F)c2)nc2cncnc21 | -1.7% | 
16 | COCCCNC(=O)C1CCN(S(=O)(=O)N(CC(C)C)CC(C)C)CC1 | 8.44% | 
17 | COC(=O)C/C=C\[C@@H](C)[C@@H](/C=N\O[C@@H](C)c1cc(-c2c(C)cc(C)cc2C)no1)NS(=O)(=O)c1ccc(C)cc1 | 10.9% [at 11.4 µM] | 
18 | O=c1c2c(-c3cccs3)csc2[nH]c(=S)n1-c1ccccc1 | -9.42% | 
19 | CCOC(=O)[C@H](N)/C=C(\C)CP(=O)(O)O |  | 2 µM (active)
20 | Nc1[nH]c(=S)[nH]c(=O)c1N=Nc1c(Br)cc(S(N)(=O)=O)cc1Br | 7.23% [at 11.4 µM] | 
21 | Nc1nnc(SCCOc2cccc(Br)c2)s1 |  | 11.2 µM (active)
22 | C=CC1=C[C@@H](O)C2OC2C12OCCCO2 (stereo partly specified) | -1.06% [at 11.4 µM] | 
23 | Cc1cnc(CNc2nc(-c3cccnc3)nc3ccccc23)cn1 | -9.02% | 
24 | C(=N\n1cnnc1)/c1cccn1-c1ccccc1 | -27.9% | 

Row | SMILES | activity, negative = inhibition | AC50
25 | COc1ccc(Br)cc1/C=C/C(=O)Nc1c(C)cccc1C | -29.7% | 
26 | CC(C)(C)c1cc2cccnc2n1Cc1cccc(F)c1 |  | 1.26 µM (active)
27 | CC(=O)Nc1ccc(N2C(=O)CSC2c2c(F)cccc2Cl)cc1 (stereo unspecified) | -25.8% | 
28 | c1ccc(-c2nc(NCCCn3ccnc3)c3oc4ccccc4c3n2)cc1 |  | 2 µM (active)
29 | FC(F)(F)c1cc(-c2ccco2)nc(NCCc2ccccc2)n1 |  | 5.01 µM (active)
30 | Cc1cc(OC(=O)c2ccccc2Br)cc(=O)n1C | -19.7% | 
31 | Cc1cc(C(F)(F)F)n2nc(-c3cnn(C)c3C(F)(F)F)c(Cl)c2n1 | -26.1% | 
32 | COC(=O)c1cccc(C(=O)Nc2ccc(C)cc2)n1 | -7.78% | 
33 | CCCC[C@H](CC)CN1CN(C[C@@H](CC)CCCC)CC(C)(N)C1 |  | 1.26 µM (active)
34 | Cn1c(=S)c2[nH]c(SCCN3C(=O)c4ccccc4C3=O)nc2n(C)c1=O | 2.46% [at 11.4 µM] | 
35 | Cc1ccc(C)n1NC(=O)c1ccccc1 | -10.9% | 
36 | COc1cc(OC)c(C#N)c(S(=O)(=O)Cc2ccccc2)c1 |  | inactive
37 | COc1ccccc1N1CCN(C[C@@H]2CN3C(=O)N(C)c4ccccc4C3=N2)CC1 | -6.92% | 
38 | Cc1ccc(C)c(N(CC(=O)NC2CCCC2)C(=O)c2cc3cc4cccc(C)c4nc3s2)c1 | -12.4% | 
39 | CNC(=O)c1sc(-c2cccnc2)nc1C | 1.87% | 
40 | C[C@@H](C1=C(CCN(C)C)Cc2ccccc21)c1ccccn1 |  | 12.6 µM (active)
41 | CC(C)(C)N(NC(=O)c1ccccc1)C(=O)c1cccc(C(=O)N(NC(=O)c2ccccc2)C(C)(C)C)c1 | -27.5% | 
42 | O=C(NC(=S)Nc1cccc(Cl)c1N1CCCCC1)c1cccs1 | -11.5% | 
43 | COC(=O)[C@H]1C[C@@H]1[C@H](NC(=O)c1ccccc1)c1ccccc1 | 4.63% | 
44 | CN(C)c1ccc(-c2nc(N(C)C)c3ccccc3n2)cc1 |  | 7.94 µM (active)
45 | COc1cc2c(cc1C(F)(F)F)N(C(=O)Nc1cc(F)cc(-c3cccnc3)c1)CC2 | -4.26% | 
46 | COc1cc2c(cc1OC)C(C(=O)Nc1cccc(C)n1)C(c1cccnc1)N(C)C2=O (stereo unspecified) | -18.4% | 
47 | COc1cccc(C(=O)n2c(SC)nc3cc4c(cc32)OCCO4)c1 | -7.63% | 
48 | O=S(=O)(c1ccccc1)N1CCC2(CCCN(c3cccc(-c4ccccc4)c3)C2)CC1 | 1.98% | 

Row | SMILES | activity, negative = inhibition | AC50
49 | N#CCCn1c(=O)c(-c2cc(F)cc(F)c2)nc2cnc(N3CCOCC3)nc21 | 6.46% | 
50 | S=C(NCc1ccccn1)Nc1cccc(Cl)c1 | -6.51% | 
51 | C=CCC(NCc1ccco1)c1ccc(OC)cc1 (stereo unspecified) |  | 5.01 µM (active)
52 | CCOC(=O)c1nnn(-c2nonc2N)c1-c1ccc(C)cc1 | 1.09% | 
53 | O=c1c(-c2cccs2)nc2cnc(Oc3ccccc3)nc2n1C1CC1 | 0.176% | 
54 | O=C(Cn1cccc1C(=O)c1ccccc1)NCc1cccs1 |  | 5.01 µM (active)
55 | COc1cc(-n2ccnc2SC)c(Cl)cc1Cl | -9.75% | 
56 | COc1ccc(C(=O)NC(=S)NC(C)(C)C)cc1Br | 3.67% | 
57 | CC(CCc1ccccc1)NC(=O)/C=C/c1ccccc1 (stereo unspecified) | -18.2% | 
58 | CCn1c2ccccc2c2cc(NC(=O)CSc3nnc(-c4ccc(OC)c(OC)c4)n3N)ccc21 |  | 14.1 µM (active)
59 | CCC(C)NC(=O)C1CCCN(C(=O)NC2CCCCC2)C1 (stereo unspecified) | 7.72% | 
60 | CCOc1ccc(-n2c(SCC(=O)Nc3ccccc3C)n[nH]c2=O)cc1 | -12.1% | 
61 | C[C@@H](C(=O)Cc1ccc2ccccc2c1)[C@@H]1C[C@@]1(C)[C@@H](NP(=O)(c1ccccc1)c1ccccc1)c1ccccc1 | 6.45% | 
62 | O=C(Nc1ccc(Cl)cc1)OCc1cc(-c2ccccc2Cl)on1 | -1.65% | 
63 | CCOc1ccc(CC(=O)Nc2sc(Cc3ccccc3)c(C)c2C(N)=O)cc1OCC | -3.45% | 
64 | CN1CCN(c2ncc3nc(-c4cc(F)cc(F)c4)c(=O)n(CCc4ccccc4)c3n2)CC1 | -8.55% | 
65 | C[C@H]1C2=C3C(CC[C@H]4C(OCc5ccc(F)cc5C(F)(F)F)OC[C@](C)([C@@H]34)N(C(=O)OC(C)(C)C)C2)C(CO)C1CO (stereo partly specified) | -7.43% | 
66 | O=C1NCCCC1C(=O)Nc1ccccc1C(F)(F)F (stereo unspecified) | -13.4% | 
67 | CCn1c(CCCc2nc3c([nH]2)c(=O)n(C)c(=O)n3C)nc2c1c(=O)n(C)c(=O)n2C | 8.15% [at 11.4 µM] | 
68 | COc1cccc(-c2nc(NCCN3CCOCC3)c3ccccc3n2)c1 |  | 12.6 µM (active)
69 | COc1ccc(C(=O)N2CCC3(CCN(Cc4ccncc4)CC3)CC2)cc1 | -11.6% | 
70 | O=C(NCCO[N+](=O)[O-])c1cccnc1 | -17.2% | 
71 | Cc1ccccc1N(C(=O)Cc1cccs1)C(C(=O)NCC1CCCO1)c1cccnc1 (stereo unspecified) | -14.2% | 
72 | O=C1C2[C@@H](c3ccccc3)N[C@@H](c3ccccc3)C1[C@H](c1ccccc1)N[C@H]2c1ccccc1 | -8.91% [at 11.4 µM] | 

Row | SMILES | activity, negative = inhibition | AC50
73 | CC(=O)NCCNc1nc(-c2ccccc2C)nc2ccccc12 |  | 5.01 µM (active)
74 | O=S(=O)(CC(O)COc1ccccc1Cl)c1ccccc1 (stereo unspecified) | -16.4% | 
75 | O=P(O)(CCP(=O)(O)c1ccccc1)c1ccccc1 | 0.684% [at 11.4 µM] | 
76 | CC(C)Cn1c(SCC(=O)c2c(N)n(C)c(=O)n(C)c2=O)nc2ccccc21 | -5.6% | 
77 | C=CCN1CCN(c2nc3ccccc3nc2C#N)CC1 |  | 1.26 µM (active)
78 | CCc1ccc(C(=O)CN(C#N)c2nc(C)cc(C)n2)cc1 |  | 6.31 µM (active)
79 | N#CCCn1c(=O)c(-c2cccc(C#N)c2)nc2cnc(N3CCOCC3)nc21 | -0.118% | 
80 | O=C1c2ccccc2C(=O)N1CC1c2ccccc2CCN1S(=O)(=O)c1ccccc1 (stereo unspecified) | -14.8% | 
81 | O=C(O)c1ccc(CNCc2ccccc2)cc1 | 8.97% [at 11.4 µM] | 
82 | COC(=O)c1cc(OC)c(OC)cc1NC(=S)N1CCCCC1 | 19.7% | 
83 | CCOc1ccccc1Oc1c(C)oc2cc(OC(=O)c3ccco3)ccc2c1=O | -2.7% | 
84 | CCCOc1ccc(C(=O)NNC(=S)NC(=O)CC)cc1 | -9.37% | 
85 | Nc1nc(SCc2ccccc2Cl)cc(C(=O)O)n1 | 4.28% [at 11.4 µM] | 
86 | CN1CCN(c2ncnc3ccc(-c4ccc5c(c4)OCO5)cc23)CC1 |  | 0.251 µM (active)
87 | CCOC(=O)N1CCN(S(=O)(=O)c2ccc3[nH]cc(C(=O)O)c(=O)c3c2)CC1 | 1.73% | 
88 | CCOc1ccc(NC(=O)N2CCC(c3ccc(C)cc3)C2)cc1 (stereo unspecified) | -22.3% | 
89 | Cc1cc(O)c(C(C)C)cc1NC(=O)Nc1cccc2ccccc12 | -5.76% [at 11.4 µM] | 
90 | CCCC[C@]1(C2CCCC2)Cc2cc(OCC(=O)O)c(Cl)c(Cl)c2C1=O | 2.96% | 
91 | COCCn1c(=O)c(-c2cn(C)c3ccccc23)nc2cnc(Oc3ccccc3)nc21 | 8.26% | 
92 | COc1ccc(S(=O)(=O)N(CC(=O)N2CCCC2)Cc2ccccc2)cc1 | -30.1% | 
93 | Cc1cc(/C=C2\SC(=S)NC2=O)c(C)n1C | -6.16% | 
94 | C=CCC(C(=O)OC)(C(=O)OC)c1ccc([N+](=O)[O-])cn1 | -11.8% | 
95 | N#CCCn1c(=O)c(-c2ccccc2)nc2cnc(OCc3ccccc3)nc21 | 0.297% | 
96 | COc1ccc(O[C@H]2C=C[C@@H](c3ccccc3)O[C@H]2COC(=O)CC/C(C)=N\O[C@@H](C)c2cc(-c3c(C)cc(C)cc3C)no2)cc1 | -7.29% [at 11.4 µM] | 
